# Out of some 300,000 compounds screened, about 1,000 (0.33%) were called active. Only a selection was taken, and actives are over-represented in it overall. Unmarked numbers belong to inactive results. Cut-off read from the data, not from the text of the source: active = inhibition above about 28%; inactive = the rest.
# Test system: EBNA-1 (Epstein-Barr virus nuclear antigen 1), Human herpesvirus 4
# Assay: EBNA-1 DNA-binding inhibitors, primary screen, biochemical, fluorescence polarization (AID 1950)
# Details: at 14.8 µM, stronger effect = higher value
row,SMILES,inhibition
1,Cc1ccccc1NC(=O)C(C)OC(=O)CCC(=O)N(CC(C)C)c1c(N)n(CC(C)C)c(=O)[nH]c1=O (stereo not drawn),-7.69%
2,O=c1o[nH]c(-c2ccccc2)c1N=Nc1c(F)cccc1Cl,-1.23%
3,CCOC(=O)CSc1nnc(NC(=O)C2CC(=O)N(c3ccc(F)cc3)C2)s1 (stereo not drawn),6.41%
4,OC(COc1ccc(CN2CCSCC2)cc1)CN1CCCCC1 (stereo not drawn),3.92%
5,CC(=O)Nc1ccc(S(=O)(=O)NCC(=O)OCc2cc(=O)oc3ccc4ccccc4c23)cc1,35.2% (active)
6,O=C(Nc1ccccc1)OCc1cn(-c2ccc(Cl)cc2)nn1,6.14%
7,COc1cc(NS(=O)(=O)c2ccc(N=Cc3c(C)[nH]n(-c4ccccc4)c3=O)cc2)nc(OC)n1,14.1%
8,COc1ccc(C(C[N+](=O)[O-])n2nc(C)cc2C)cc1 (stereo not drawn),11%
9,COc1ccc(CNc2nc3c(c(=O)[nH]c(=O)n3C)n2Cc2ccccc2)cc1,28.1% (active)
10,O=C(CCCn1c(SCC(=O)c2ccc(F)cc2)nc2ccccc2c1=O)NCc1ccco1,37.8% (active)
11,Oc1ccccc1CNc1ncc(Br)cc1Br,-8.83%
12,Cc1cccc(C(=O)Nc2ccc3c(c2)C(=O)N(CC(C)C)C3=O)c1,-2.99%
13,Oc1cccc2ccc(/C=C/c3ccc(Br)s3)nc12,7.77%
14,Cc1ccc(NC(=O)CN(C)C(=O)Cn2nnc(-c3ccccc3)n2)cc1,-4.13%
15,Cc1ccc2c(c1)C(O)(CC(=O)c1cccc(-n3cccc3)c1)C(=O)N2 (stereo not drawn),2.62%
16,CN(C)S(=O)(=O)c1cccc(-c2nn(-c3ccccc3)cc2/C=C2\SC(=S)N(CC(=O)O)C2=O)c1,1.09%
17,CCOc1cc(C2C(C(=O)OC)=CN(C3CCCC3)C=C2C(=O)OC)cc(Br)c1O,11.7%
18,CCOC(=O)c1ccc[n+](CC(=O)Nc2ccccc2OC(F)F)c1,-2.1%
19,NC(=O)Cn1nc([N+](=O)[O-])nc1Oc1ccc(Br)cc1,4.94%
20,CCC(=O)Nc1ccc(S(=O)(=O)Nc2c(NC)c3ccccc3oc2=O)cc1,8.74%

row,SMILES,inhibition
1,Cc1cccc(N=Nc2c(C)[nH]n(-c3ccccc3)c2=O)c1,-10.4%
2,COCCNc1cc(-c2ccccc2)nc2cc(-c3cccc(F)c3)nn12,-2.12%
3,Cc1cccc(NC(=O)NC2(C)CCS(=O)(=O)C2)c1 (stereo not drawn),-12.1%
4,N#Cc1nc(N)nc(N(c2ccccc2)c2ccccc2)n1,32.2% (active)
5,CCOc1ccc(C(=O)NC(=S)Nc2ccc(NC(=O)C(C)C)cc2)cc1[N+](=O)[O-],43.3% (active)
6,CCCCNC(=O)CCn1nc(-c2ccc(Cl)cc2)ccc1=O,-9.91%
7,C/C(=N\OCC(=O)O)c1ccc(Cl)cc1,8.77%
8,CC(Sc1nc2c([nH]c3ccccc32)c(=O)n1C)c1ccccc1 (stereo not drawn),13.4%
9,CCOc1ccc(CCNC(=O)COC(=O)c2ccc(F)c(S(=O)(=O)N3CCOCC3)c2)cc1OCC,-5.23%
10,CCc1c(C)nc2ncnn2c1N1CCC(C(=O)NCc2ccc3c(c2)OCO3)CC1,7.74%
11,Cc1sc2c(c1C)c(=O)n(-c1ccccc1)c(=O)n2CC(=O)NCC1CCCO1 (stereo not drawn),1.39%
12,Cc1ccc(C(=O)NNC(=O)c2cc3cc4ccccc4nc3s2)cc1,66.7% (active)
13,C=CCNC(=S)/N=c1/ccccn1Cc1ccccc1,3.92%
14,COc1ccc(CCNC(=O)C2CCCN2C(=O)Nc2ccccc2)cc1OC (stereo not drawn),2.79%
15,COc1cccc(N2CC(NS(=O)(=O)c3cccs3)CC2=O)c1 (stereo not drawn),-3.98%
16,CC(=O)N1CCCc2cc(S(=O)(=O)N3CCCC(C(=O)N4CCN(c5cccc(Cl)c5)CC4)C3)ccc21 (stereo not drawn),-6.48%
17,Cc1cc(=O)oc2cc(OCC(=O)Nc3nnc(C4CC4)s3)ccc12,7.9%
18,COc1ccc(/C=C2\SC(=S)N(CCCC(=O)NC3CCCC3)C2=O)cc1OC,-4.95%
19,CCC(=O)Nc1ccc(S(=O)(=O)NCC2CCCO2)cc1 (stereo not drawn),4.88%
20,CCN(CC(=O)Nc1c(F)cccc1F)C(=O)CN1c2cccc3cccc(c23)S1(=O)=O,-4.49%

row,SMILES,inhibition
1,O=[N+]([O-])c1cccc(S(=O)(=O)N2CCCCCC2)c1,1.71%
2,CCN(CC(=O)Nc1c(F)cccc1F)C(=O)C1CCC1,-2.05%
3,COc1ccc(S(=O)(=O)Nc2ccc(S(=O)(=O)N3CCCCC3)cc2)cc1OC,-12.3%
4,COC(=O)C1=C(C)N(C(C)c2ccccc2)C(=O)/C1=C\c1ccco1 (stereo not drawn),9.16%
5,CCOc1ccc(NC(=O)c2ccc(NC(=O)COC(=O)c3ccc(NC(=O)CC#N)cc3)cc2)cc1,31.4% (active)
6,O=C(N/N=C/c1sc(N2CCCCC2)nc1-c1cccs1)c1cccnc1,-5.56%
7,COc1ccc(C(=O)Nc2cccc(NC(=O)c3ccc(OC)cc3OC)n2)c(OC)c1,64.7% (active)
8,CCc1nonc1NC(=O)c1oc2ccc(Cl)cc2c1C,7.96%
9,O=C(C1CCC1)N1CCc2cc(S(=O)(=O)NCc3cccnc3)ccc21,8.39%
10,O=C(COc1ccc([N+](=O)[O-])cc1)Nc1cccc(C(=O)Nc2ccccc2C(=O)O)c1,8.21%
11,CCC(=O)Nc1ccc(C(=O)Nc2ccc3c(c2)C(=O)N(CC2CCCO2)C3=O)cc1 (stereo not drawn),57.9% (active)
12,COc1ccc(CCNC(=O)C2CCCN(S(=O)(=O)c3ccc(OC)cc3)C2)cc1 (stereo not drawn),5.18%
13,Cc1cc(OCC(=O)NCC(O)c2ccccc2)c2c(C)c(C)c(=O)oc2c1 (stereo not drawn),3.74%
14,CN1CCC(=NNC(=O)CN(c2cccc(Cl)c2)S(C)(=O)=O)CC1,-1.28%
15,CCc1ccc(C(=O)NN=C2CCCCCC2)s1,4.85%
16,CCOC(=O)c1ccc(NC(=O)C2CC(=O)Nc3nc4ccccc4n32)cc1 (stereo not drawn),30.4% (active)
17,CC(=O)NC(CC(=O)Nc1nc(-c2ccccc2)c(C(C)=O)s1)c1ccccc1 (stereo not drawn),6.2%
18,O=C(Nc1ccccc1F)c1ccc(Cn2cc(Br)cn2)cc1,-6.22%

# Reference: PubChem BioAssay AID1950 (The Scripps Research Institute Molecular Screening Center, 2009)
